Screens deposited in PubChem by several laboratories.
Rows were chosen to be rich in hits. Some 2.5% of all compounds tested hit in one or more screens of this group.
697 NFkB inh – lowers PMA/ionomycin-induced NF-kB signal in 697 B cells; inhibition, % at 4 µM; 697 B-cell NF-kB luciferase reporter, 16 h; hit rate 0.33% among 330,000; in the data active = inhibition above about 35%
ANO1 block – mouse TMEM16A channel inhibition, primary screen | normalized B-score (activity score, 25-100; higher = stronger inhibition) at 10 µM | AID 588511 | hit rate 1.2% among 310,000 | HEK293 TMEM16A/YFP iodide influx fluorescence, ionomycin;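 active = ratio plate-corrected score three or more library SD toward inhibition, starting fluorescence score within five deviations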;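 note: score derived from kinetic fluorescence span divided by baseline fluorescence per well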
Target sequence (Q8BHY3 whole entry, looked up): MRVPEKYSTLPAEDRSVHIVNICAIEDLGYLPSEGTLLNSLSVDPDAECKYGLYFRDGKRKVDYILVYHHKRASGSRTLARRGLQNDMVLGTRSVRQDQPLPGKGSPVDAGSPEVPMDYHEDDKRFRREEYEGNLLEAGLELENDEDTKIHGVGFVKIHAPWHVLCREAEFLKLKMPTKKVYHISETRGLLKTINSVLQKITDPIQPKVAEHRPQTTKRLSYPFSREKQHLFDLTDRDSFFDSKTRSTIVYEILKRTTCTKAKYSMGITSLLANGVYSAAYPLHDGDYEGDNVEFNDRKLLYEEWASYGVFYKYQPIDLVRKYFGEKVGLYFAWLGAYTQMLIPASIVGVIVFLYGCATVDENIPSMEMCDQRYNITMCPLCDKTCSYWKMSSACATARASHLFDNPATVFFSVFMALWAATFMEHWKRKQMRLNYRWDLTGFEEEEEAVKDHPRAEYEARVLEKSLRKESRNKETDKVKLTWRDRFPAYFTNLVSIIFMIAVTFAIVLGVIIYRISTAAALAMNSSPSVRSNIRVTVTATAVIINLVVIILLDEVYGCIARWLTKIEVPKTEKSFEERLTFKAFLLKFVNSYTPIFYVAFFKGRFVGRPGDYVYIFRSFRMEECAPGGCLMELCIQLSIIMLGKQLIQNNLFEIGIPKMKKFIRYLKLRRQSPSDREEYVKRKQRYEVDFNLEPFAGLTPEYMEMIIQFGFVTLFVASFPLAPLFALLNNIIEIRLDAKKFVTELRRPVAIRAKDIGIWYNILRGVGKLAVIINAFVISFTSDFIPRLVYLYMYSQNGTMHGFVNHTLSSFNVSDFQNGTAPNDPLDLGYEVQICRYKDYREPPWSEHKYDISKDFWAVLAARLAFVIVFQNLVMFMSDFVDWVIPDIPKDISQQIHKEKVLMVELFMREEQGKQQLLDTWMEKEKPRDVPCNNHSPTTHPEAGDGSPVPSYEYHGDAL
KLF5 inhibitor – suppresses KLF5 promoter-driven expression. AID 1700. DLD-1 KLF5 promoter-luciferase reporter, luminescence. hit rate 0.23% among 290,000. inhibition, % at 5 µM;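 active = inhibition above a per-plate limit of that plate's mean compound inhibition plus 3 SD, cut at about 60% in these data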;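 note: 0% = DMSO wells and 100% = LY294002 at 200 µM; higher means less KLF5 promoter-driven luciferase light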
aSyn UTR inh – MLPCN primary screen, SNCA 5' untranslated region | hit rate 0.82% among 300,000 | alpha-synuclein 5'UTR reporter, inhibitor activity | inhibition, % (tested at 7.5 µM); in the data active = inhibition above about 60%;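 note: H4 neuroglioblastoma cells stably carrying SNCA 5'UTR luciferase fusion; 0% = DMSO wells and 100% = positive control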
Jurkat NFkB inh – lowers PMA/ionomycin-induced NF-kB signal in Jurkat cells. inhibition, % at 4 µM. PMA/ionomycin-induced NF-kB luciferase reporter, luminescence. hit rate 0.53% among 330,000; in the data active = inhibition above about 50%
ANO1 activ – activators or potentiators of mouse TMEM16A chloride channel | Q8BHY3 | HEK293 TMEM16A/YFP-H148Q/I152L, iodide quench fluorescence; active compounds read low | B-score at 10 µM | hit rate 0.3% among 340,000 | AID 623877;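 active = fluorescence-ratio B-score plate-corrected deviation score at least 3 library SD below zero, with starting fluorescence score within 5 deviations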;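 note: channel opened by trigger with iodide after compound preincubation; score built on the fluorescence ratio of max minus min over baseline; more negative score means more quench and so TMEM16A activation or potentiation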
Starred values were filed as active, the others as inactive; i = inactive; x = not tested or not shown.

SMILES	697 NFkB inh	ANO1 block	KLF5 inhibitor	aSyn UTR inh	Jurkat NFkB inh	ANO1 activ
CC(=O)NC(c1cc(Cl)c2cccnc2c1O)C(C)C (stereo unspecified)	2	x	x	x	17	i
Nc1cc(Cl)cc2c1-c1ccc(Cl)cc1C2	x	x	x	x	x	i
COc1ccc(CNC(=O)COC(=O)C2(C)CC2(Cl)Cl)cc1 (stereo unspecified)	0	x	x	x	13	i
CCN(CC)S(=O)(=O)c1ccc(C(=O)OCn2nnc3ccccc3c2=O)cc1	2	25*	-1	21	-7	i
COc1ccccc1CNC(=O)COC(=O)CCN=C1NS(=O)(=O)c2ccccc21	10	i	x	-2	0	i
Oc1c(C(c2ccccc2Cl)N2CCCC2)ccc2cccnc12 (stereo unspecified)	-7	i	73*	97*	11	i
Clc1ccc(CSc2nncn2-c2ccccn2)cc1	-2	i	-18	2	9	i
O=c1c(Cl)nc2cc(Cl)ccc2n1CCNc1ncc(C(F)(F)F)cc1Cl	10	i	-33	110*	17	i
O=C(Nc1ccc(-c2n[nH]c(=S)o2)cc1)c1ccccc1Cl	-24	i	-52	-13	7	i
N#Cc1nc(-c2ccccc2Cl)oc1NCc1ccco1	3	i	-11	-21	-25	-4.7*
O=C(CSc1nc2nn(-c3ccccc3)c(=O)c-2c2n1CCCCC2)c1ccc(OC(F)F)cc1	21	x	x	x	10	i
COc1ccc(-c2csc3ncnc(N4CCN(c5ccc(OC)cc5)CC4)c23)cc1	-47	i	-7	-3	2	i
C[C@@H]1CC=C[C@H]2[C@H]1C(=O)N(Cc1ccccc1)[C@H]2c1ccc(C(F)(F)F)cc1	10	100*	x	10	6	i
COC(=O)CCCn1c(C)cc(C(=O)CCl)c1C	-4	i	-11	-17	15	i
COc1ccccc1C1CC(=O)Nc2cc(C)c(C)cc21 (stereo unspecified)	-19	i	-11	63*	35	i
CNC(=O)c1ccc(NC(=O)CC2SC(N3CCCC3)=NC2=O)cc1 (stereo unspecified)	9	x	x	x	6	x
CC1(C)OC(=O)C(=Cc2ccc(-c3ccc(S(N)(=O)=O)cc3)o2)C(=O)O1	12	i	-33	9	-23	-6.2*
Cn1c(=O)c2c(nc(NCc3ccco3)n2C/C=C/c2ccccc2)n(C)c1=O	-17	i	x	90*	36	i
COc1ccccc1N1CCN(C(=O)c2ccc3ncsc3c2)CC1	x	x	x	x	x	i
CC1(C)CC(=O)C(C(c2ccncc2)C2C(=O)CC(C)(C)CC2=O)C(=O)C1	23	i	-17	10	11	-14*
CC(=O)[C@@]1(O)C(C)CC2C3C=C(C)C4=Cc5c(cnn5-c5ccccc5)C[C@]4(C)C3C(O)C[C@@]21C (stereo partly specified)	x	i	-33	81*	x	i
c1cnc2ccc(C(c3nnnn3C3CCCC3)N3CCN(c4nc5ccccc5s4)CC3)cc2c1 (stereo unspecified)	5	i	19	x	11	i
CCCC(=O)Nc1ccc2nn(-c3ccc(OC)cc3)nc2c1	-190	i	-143	-121	-130	i
CCN1CCN(Cc2ccc(NC(=O)c3ccc(C)c(NC(=O)c4ccno4)c3)cc2C(F)(F)F)CC1	8	i	x	67*	19	i
c1ccc(CNc2nc(NCc3ccccc3)c3ccccc3n2)cc1	-36	i	1	106*	38	i
SMILES	697 NFkB inh	ANO1 block	KLF5 inhibitor	aSyn UTR inh	Jurkat NFkB inh	ANO1 activ
CCOC(=O)NC(=S)Nc1ccc(OC)cc1	12	i	-8	-36	-10	i
Fc1ccc(CSc2ccc3nnc(-c4cccnc4)n3n2)cc1	-6	i	-13	20	-4	i
CCOC(=O)C1CCN(C(=O)c2ccccc2)C(CC)C1=O (stereo unspecified)	x	x	x	x	x	i
CCC(C)(C)NC(=O)c1ccc2c(c1)OCCO2	-6	i	-31	-12	2	-27*
CCn1nnc2cc(C(=O)NCCc3ccccc3F)ccc21	-85	i	4	63*	-80	i
CSc1ccc(CN(C)C(=O)c2cccc(S(=O)(=O)N3CCN(Cc4ccccc4)CC3)c2)cc1	-18	100*	x	24	5	i
O=C(/C=C/c1ccc(F)cc1)Nc1cccc(S(=O)(=O)N2CCOCC2)c1	-26	x	x	x	-11	i
Cc1cc(C(=O)OCC(=O)Nc2cccc(S(=O)(=O)N(C)C)c2)c(C)o1	1	i	-32	0	-2	i
C[C@H](CO)N1C[C@H](C)[C@@H](CN(C)C)Oc2c(NS(=O)(=O)c3cn(C)cn3)cccc2C1=O	3	x	x	x	1	x
Cc1ccc(N2C(=O)c3cccc4c(Oc5ccccc5[N+](=O)[O-])ccc(c34)C2=O)c(C)c1	-6	i	-26	38	-6	i
CC1=NNC(=O)/C1=C\c1cn(-c2ccccc2)nc1-c1ccc(F)cc1	x	x	1	-27	x	-6.2*
COc1ccc(-c2nnc(NC(=O)c3ccc(S(=O)(=O)N4COCC4(C)C)cc3)o2)cc1	-53	i	26	76*	-11	i
Cc1cc(C)n(-c2n[nH]c(=O)c3ccccc23)n1	7	i	4	15	-7	i
O=C1CCC(C2CCc3cc(O)ccc3C2)C1 (stereo unspecified)	x	x	x	x	x	i
COc1ccc(-c2csc(NC(C)=O)n2)cc1OC	6	i	-44	-20	-7	i
O=C(c1cccnc1)N1CCN(Cc2cccc(Br)c2)CC1	11	i	-45	29	6	-5.8*
CCOC(=O)c1c(C)[nH]c(C(=O)OCC(=O)Nc2sccc2C(N)=O)c1C	-46	100*	x	-119	13	i
O=C(Nc1cc(S(=O)(=O)N2CCCCC2)ccc1Cl)c1ccccc1NS(=O)(=O)c1ccc(F)cc1	x	25*	6	63*	x	i
N/C(=N\OC(=O)c1ccc([N+](=O)[O-])cc1Cl)c1ccccn1	-60	i	65*	69*	-24	i
COCCCNC(=O)Cn1ncc2ccsc2c1=O	2	i	-15	-2	6	i
CCOc1ccc(CCNC(=O)COC(=O)c2cccc(S(=O)(=O)N3CCCC3)c2)cc1OCC	22	i	x	23	0	i
CCCCN(CCCC)S(=O)(=O)c1ccc(NC(=O)c2cccs2)cc1	-29	100*	-68	24	12	i
